Here are results for eleven molecules from publication PMC5540273 (PLoS ONE, 2017).

Experiment [1] concerns GRK7. The settings on record: concentration: 1 μM, replicates: in singlicate; n = 1.
The test system of experiment [2] is GSK3A. The settings on record: concentration: 1 μM, replicates: in singlicate; n = 1.
Experiment [3] concerns GSK3B. The settings on record: n = 1.
In experiment [4] the test system is T1, HASPIN.
T1 construct: gene GSG2
The settings on record: concentration: 1 μM, replicates: in singlicate; n = 1.

The test system of experiment [5] is HCK. The settings on record: concentration: 1 μM, replicates: in singlicate; n = 1.
Experiment [6] has as its system HIPK1. The settings on record: concentration: 1 μM, replicates: in singlicate; n = 1.
The test system of experiment [7] is HIPK2. The settings on record: concentration: 1 μM, replicates: in singlicate; n = 1.
The test system of experiment [8] is HIPK3. The settings on record: concentration: 1 μM, replicates: in singlicate; n = 1.
Experiment [9] deals with HIPK4. The settings on record: concentration: 1 μM, replicates: in singlicate; n = 1.
For experiment [10], the system named is HPK1. The settings on record: concentration: 1 μM, replicates: in singlicate; n = 1.
Experiment [11] relates to HUNK. The settings on record: concentration: 1 μM, replicates: in singlicate; n = 1.
The test system of experiment [12] is ICK. The settings on record: concentration: 1 μM, replicates: in singlicate; n = 1.
Experiment [13] deals with IGF1R. The settings on record: concentration: 1 μM, replicates: in singlicate; n = 1.
Experiment [14] relates to T2, IKK-alpha.
T2 construct: gene CHUK
The settings on record: concentration: 1 μM, replicates: in singlicate; n = 1.

Experiment [15] deals with T3, IKK-beta.
T3 construct: gene IKBKB
The settings on record: concentration: 1 μM, replicates: in singlicate; n = 1.

Experiment [16] concerns T4, IKK-epsilon.
T4 construct: gene IKBKE
The settings on record: concentration: 1 μM, replicates: in singlicate; n = 1.

Experiment [17] concerns INSRR. The settings on record: concentration: 1 μM, replicates: in singlicate; n = 1.
In experiment [18] the test system is INSR. The settings on record: concentration: 1 μM, replicates: in singlicate; n = 1.
For experiment [19], the system named is IRAK1. The settings on record: concentration: 1 μM, replicates: in singlicate; n = 1.
Experiment [20] has as its system IRAK3. The settings on record: concentration: 1 μM, replicates: in singlicate; n = 1.
The mark [21] stands for this setting: concentration: 1 μM, replicates: in singlicate.

Where two headings read alike, the source gives them in different places.
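Further: KINOMEscan kinase panel screen.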

Take `Nc1ncnc2[nH]c(-c3ccccc3)nc12` [AH5015]: the “%Inh” value is recorded as 0% in experiment [1]; 21% in experiment [2]; 23% in [3] (setting [21]); 59% in [4]; 0% in experiment [5]; 19% in [6]. The “%Inh” value in [7] turned out to be 0%; in experiment [8], 39%; in experiment [9] it was 21%; in [10] it was 39%; in [11] it was 0%; in experiment [12], 0%. The “%Inh” value in experiment [13] is reported as 3%; in [14] it was 42%; in experiment [15] it was 55%; in experiment [16], 0%; in [17], 19%; in experiment [18] it was 0%. In addition, the “%Inh” value in experiment [19] and in [20] was 0% each time.
`COC(=O)c1c(-c2ccccc2)c2cc(OC)ccc2c(=O)n1Cc1ccccc1`: the “%Inh” value was determined as 24% in experiment [1]; 14% in [2]; 18% in experiment [3] (setting [21]); 3% in experiment [4]; 22% in [5]; 7% in experiment [6]. For the same molecule, the “%Inh” value in experiment [7] worked out at 11%; in experiment [8], 3%; in experiment [9] it was 0%; in experiment [10], 0%; in [11] it was 0%; in experiment [12], 0%. Also, the “%Inh” value was 0% in experiment [13]; 5% in [14]; 4% in experiment [15]; 0% in experiment [16]; 9% in experiment [17]; 0% in experiment [18]. In addition, the results for the “%Inh” value in [19] and in experiment [20] were 11% and 12%, respectively.
`C[C@@H]1CCCCN1c1cc(-c2ccc3c(N)n[nH]c3c2)nc(N)n1` [GSK2258759]: the “%Inh” value in experiment [1] is reported as 0%; in experiment [2] it was 3%; in experiment [3] (setting [21]), 3%; in experiment [4], 14%; in experiment [5], 0%; in experiment [6], 0%. The “%Inh” value stood at 0% in [7]; 14% in experiment [8]; 0% in experiment [9]; 28% in experiment [10]; 0% in experiment [11]; 11% in experiment [12]. The “%Inh” value in experiment [13] came out at 4%; in experiment [14], 0%; in experiment [15], 7%; in experiment [16] it was 43%; in [17], 0%; in [18] it was 6%. Moreover, the “%Inh” value in experiment [19] is given as 4%; in experiment [20] it was 0%.
In the case of `COc1ccc(CNC(=O)NC2CCN(c3ccnc(Nc4cc(OC)c(OC)c(OC)c4)n3)C2)cc1` (stereo not shown) [GSK1379748], the “%Inh” value in experiment [1] is 0%; in experiment [2] it was 7%; in experiment [3] (setting [21]), 0%; in [4], 38%; in experiment [5], 0%; in [6] it was 0%. Besides, the “%Inh” value in experiment [7] stood at 8%; in [8] it was 33%; in experiment [9] it was 0%; in [10], 53%; in experiment [11] it was 3%; in experiment [12], 8%. The “%Inh” value is 0% in [13]; 0% in experiment [14]; 0% in experiment [15]; 20% in experiment [16]; 0% in [17]; 0% in experiment [18]. For the same molecule, the “%Inh” value in experiment [19] and in experiment [20] was 63% throughout.
Turning to `O=S(=O)(c1ccc(-c2ccnc3[nH]ccc23)cc1)N1CCCC1` [GSK846226], the “%Inh” value in experiment [1] is recorded as 0%; in [2], 15%; in [3] (setting [21]), 16%; in experiment [4], 12%; in [5] it was 0%; in [6] it was 45%. Also, the “%Inh” value was 0% in experiment [7]; 48% in experiment [8]; 23% in [9]; 25% in [10]; 0% in experiment [11]; 0% in experiment [12]. The “%Inh” value in [13] amounted to 0%; in experiment [14] it was 29%; in experiment [15], 94.3%; in [16] it was 31%; in experiment [17], 0%; in experiment [18] it was 0%. In addition, the results for the “%Inh” value in [19] and in experiment [20] were 8% and 22%, respectively.
On to `O=C1NC(=O)C(N2CCc3ccccc32)=C1c1ccccc1Cl` [SB-373598], for which the “%Inh” value in experiment [1] was determined as 0%; in [2], 4%; in experiment [3] (1 µM) it was 27%; in experiment [4], 100%; in [5] it was 0%; in experiment [6], 30%. The “%Inh” value in experiment [7] amounted to 24%; in [8], 13%; in experiment [9], 12%; in experiment [10], 0%; in experiment [11] it was 13%; in [12], 17%. In addition, the “%Inh” value amounted to 29% in experiment [13]; 98.1% in experiment [14]; 20% in experiment [15]; 30% in experiment [16]; 2% in experiment [17]; 23% in [18]. For the same molecule, the “%Inh” value in experiment [19] is 0%; in [20], 9%.
For the molecule `Cl.Oc1ccc(-c2nc(-c3ccccc3)[nH]c2-c2ccncc2)cc1` [SB-428218], the “%Inh” value in [1] was 0%; in experiment [2], 11%; in [3] (setting [21]) it was 0%; in [4], 15%; in experiment [5], 0%; in [6], 5%. Moreover, the “%Inh” value in experiment [7] is given as 16%; in experiment [8] it was 1%; in experiment [9] it was 0%; in experiment [10] it was 38%; in [11] it was 42%; in experiment [12] it was 3%. Further, the “%Inh” value in [13] turned out to be 8%; in [14], 0%; in experiment [15], 0%; in [16], 12%; in [17], 0%; in experiment [18], 3%. In addition, the “%Inh” value in experiment [19] came to 33%; in experiment [20] it was 0%.
As to `NC(=O)c1nnc2ccccc2c1N`, the “%Inh” value in [1] is given as 0%; in experiment [2], 5%; in [3] (setting [21]), 24%; in [4] it was 73%; in [5], 0%; in experiment [6], 45%. The “%Inh” value in [7] is 50%; in experiment [8], 37%; in [9], 4%; in [10], 0%; in [11], 0%; in experiment [12], 13%. The “%Inh” value is on record as 0% in experiment [13]; 27% in experiment [14]; 35% in experiment [15]; 0% in experiment [16]; 12% in [17]; 29% in experiment [18]. The “%Inh” value in [19] came to 54%; in experiment [20] it was 19%.
Regarding `Cc1cc(-c2ccc3c(c2)CC[C@@H](N[C@@H](C)c2ccccc2)C3)cnc1N.Cl` [GW412617], the “%Inh” value worked out at 0% in experiment [1]; 0% in experiment [2]; 6% in experiment [3] (setting [21]); 0% in [4]; 0% in [5]; 0% in experiment [6]. Besides, the “%Inh” value stood at 6% in experiment [7]; 12% in experiment [8]; 6% in experiment [9]; 55% in experiment [10]; 0% in experiment [11]; 0% in [12]. The “%Inh” value in experiment [13] was determined as 0%; in experiment [14] it was 0%; in experiment [15], 0%; in experiment [16] it was 0%; in [17] it was 31%; in experiment [18], 17%. Further, the “%Inh” value is 76% in [19] and 2% in experiment [20].
`Cc1cc(N2Cc3ccccc3C2)nc(Nc2ccc(S(=O)(=O)N3CCOCC3)cc2)n1.Cl` [GSK1669917]: the “%Inh” value in experiment [1], in experiment [2], in experiment [3] (setting [21]), in experiment [4], in [5] and in experiment [6] was 0% throughout. The “%Inh” value was 0% in [7]; 0% in experiment [8]; 0% in experiment [9]; 34% in experiment [10]; 0% in experiment [11]; 99.9% in [12]. The “%Inh” value in experiment [13] was found to be 2%; in experiment [14], 0%; in experiment [15], 0%; in experiment [16] it was 29%; in [17], 0%; in experiment [18], 100%. Besides, the “%Inh” value in experiment [19] and in experiment [20] was 0% each time.
For `COc1ccc(C2=C(Nc3cccc(C(=O)O)c3)C(=O)NC2=O)cc1` [SB-390765], the “%Inh” value in experiment [1] worked out at 12%; in [2], 7%; in experiment [3] (1 µM) it was 31%; in experiment [4], 28%; in experiment [5] it was 8%; in experiment [6] it was 8%. The “%Inh” value amounted to 16% in experiment [7]; 21% in experiment [8]; 21% in [9]; 0% in [10]; 19% in experiment [11]; 29% in [12]. Besides, the “%Inh” value in experiment [13] came to 0%; in experiment [14], 16%; in experiment [15], 23%; in experiment [16], 3%; in experiment [17], 4%; in [18], 13%. The figures for the “%Inh” value in experiment [19] and in experiment [20] were 28% and 0%, respectively.
